# Measured values: PubChem BioAssay AID624300 (Southern Research Specialized Biocontainment Screening …, 2012)
# Screen size: about 2,400 compounds; about 360 (15%) were called active.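 The calls were made as follows: active = viability falls under 70% at one or more tested concentrations, taken as toxicity; inactive = viability stays over 70% at every dose.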 Only a sample is shown. Entries with a potency or affinity are not part of this list.
# Assay: HeLa cell cytotoxicity, dose response, cytotoxicity control for MgcRacGAP inhibitor project (AID 624300);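 also: 100% = median of untreated control wells on the same plate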
# Settings: CellTiter-Glo luminescence, 24 h; series mostly up to 100 µM; viability: at the top concentration
row,Structure (SMILES),viability
1,COc1ccc(C(=O)Nc2ccc(N3CCCCCC3)cc2)cc1S(=O)(=O)N1CCOCC1,96.8% (inactive)
2,CCOc1ccc(Nc2n[nH]c(=S)s2)cc1,98.4% (inactive)
3,COc1cc(/C=N\NC(=O)CNC(=O)C(c2ccccc2)c2ccccc2)ccc1O,101% (inactive)
4,CSc1ncnc2c1ncn2CCCNc1ccc(C)c(C)c1,93.2% (inactive)
5,CCOC(=O)c1sc(/N=C/c2c(O)ccc3ccccc23)cc1C,96.4% (inactive)
6,Nc1ccc(Nc2nc(-c3cc4ccccc4oc3=O)cs2)cc1,109% (inactive)
7,Nc1ccc2c(c1Br)Cc1ccccc1-2,93.5% (inactive)
8,COc1cc(CN2CCN(Cc3ccc(C(F)(F)F)cc3)CC2)cc(OC)c1OC,82% (inactive)
9,Nc1c(Cl)cc(NC(=O)c2ccccc2C(=O)O)cc1Br,103% (inactive)
10,COc1ccc2c(c1OC)C(=O)OC2CC(=O)c1ccc(O)c(O)c1 (centres undefined),102% (inactive)
11,O=C(/C=C/c1ccc(O)c(O)c1)NC(=O)c1ccccc1O,106% (inactive)
12,COc1ccc(/C=N/NC(=O)c2ccc(CSc3nc(C)cc(C)n3)cc2)cc1O,82.1% (inactive)
13,O=C(COc1cccc2cccnc12)N/N=C/c1ccc(O)cc1,88.5% (inactive)
14,O=C(Nc1ccccc1)c1cccc(-c2nnc(-c3ccccc3)o2)c1,106% (inactive)
15,COc1ccc(NC(=O)c2cccc(-c3ccc(O)cc3)c2)cn1,83.5% (inactive)
16,O=C(CN1CCCCCC1)NCC1CCCO1 (centres undefined),106% (inactive)
17,C#CCOCCOCCOCCNc1nc(N2CCN(C(=O)C([C@@H](C)O)n3cc([C@@H](N)CCCCN)nn3)CC2)nc(N2CCN(C(=O)[C@H](CO)n3cc([C@@H](N)C(C)C)nn3)CC2)n1 (some centres undefined),107% (inactive)
18,OCCN(C=NC1=NN(c2cccc(C(F)(F)F)c2)CC1)CCO,88.6% (inactive)
19,O=C(N/N=C/c1ccc(O)c(O)c1)c1ccc(-n2cnnn2)cc1,105% (inactive)
20,Cc1cc(-c2n[nH]c(=S)n2/N=C/c2sccc2C)n[nH]1,97.8% (inactive)
21,COc1ccc(NCCC#N)cc1,108% (inactive)
22,COc1ccc(NC2CCCN(C(=O)c3cccc(N(C)C)c3)C2)cc1 (centres undefined),93.3% (inactive)
23,CCOc1cc(N2CCOCC2)c(OCC)cc1NCC(=O)N1CCN(Cc2ccccc2)CC1,98.9% (inactive)
24,Cc1[nH]n(-c2ccccc2)c(=O)c1/C=N/N(C)c1ccccc1,94.8% (inactive)
25,Nc1ccc(N2CCN(c3cccc(Cl)c3)CC2)cc1,109% (inactive)

row,Structure (SMILES),viability
1,Brc1cccc(OCCN2CCOCC2)c1,100% (inactive)
2,CCS(=O)(=O)NC(C)C(c1cccs1)N1CCN(c2ccc(OC)cc2)CC1 (centres undefined),97.6% (inactive)
3,O=C1CCCCCN1Sc1ccccc1,93% (inactive)
4,C=C1c2cccc(O)c2C(O)=C2C(=O)[C@]3(O)C(O)=C(C(N)=O)C(=O)[C@@H](N(C)C)[C@@H]3[C@@H](O)[C@H]12,92.5% (inactive)
5,CCOc1cc(-c2cc(-c3ccc(N)cc3)nc(N)c2C#N)ccc1O,80.9% (inactive)
6,CCOc1cc(-c2cc(-c3ccccc3)nc(N)c2C#N)ccc1O,104% (inactive)
7,CCOc1cc(/C=N/NC(=O)c2ccccc2-n2cccc2)ccc1O,114% (inactive)
8,Nc1ccc2nc(-c3cccnc3)[nH]c2c1,92.3% (inactive)
9,Nc1ccc2nc(-c3ccc(Cl)cc3)[nH]c2c1,83.3% (inactive)
10,COc1cc(CNC2CCCCC2OC)cc(OC)c1 (centres undefined),100% (inactive)
11,COc1ccc2c3c(cccc13)N(C)N=C2C,85.7% (inactive)
12,Cc1cccc(N2CCC(N=CN(C)C)=N2)c1,84.3% (inactive)
13,CCOC(=O)N/N=C/c1ccc(N(CC)CC)cc1O,107% (inactive)
14,O=C(CCC(=O)Nc1ccc(F)cc1)N/N=C/c1ccc(O)cc1,99.1% (inactive)
15,Cc1cc(N2CCCC2)ccc1NC(=O)CN1C(=O)NC2(CCCCC2)C1=O,98.7% (inactive)
16,COc1cc(CN(C)CCc2ccccn2)cc(OC)c1OC,101% (inactive)
17,COc1ccc(CN(C)CCc2ccccn2)cc1OC,99% (inactive)
18,COc1cc(/C(C)=N/N2CCN(Cc3ccc(C)cc3)CC2)ccc1O,89.5% (inactive)
19,O=C(CN1CCN(S(=O)(=O)c2ccccc2F)CC1)N1CCc2ccccc2C1,95.5% (inactive)
20,O=C(O)CCCn1c(=S)[nH]c2c(sc3ccc([N+](=O)[O-])cc32)c1=O,90.5% (inactive)
21,O=c1c2sc3ccccc3c2[nH]c(=S)n1CCN1CCOCC1,96.8% (inactive)
22,COc1cc(/C=N/NC(=O)c2cnccn2)ccc1O,98.5% (inactive)
23,CC1CN(CCCCN2C(=O)c3ccccc3C2=O)CC(C)O1 (centres undefined),102% (inactive)
24,CCCCN(CCCC)CCNC(=O)CSCc1ccc(C)cc1,93% (inactive)
25,CCCCN(CC)CCNC(=O)CCC(=O)Nc1ccc2nc(N3CCN(C)CC3)cc(C)c2c1,107% (inactive)

row,Structure (SMILES),viability
1,CC1(C)Nc2cccc3cccc(c23)N1,104% (inactive)
2,COc1ccc(Br)cc1CN1CCC(N2CCCC2)CC1,112% (inactive)
3,CCOc1ccc(NCc2cccn2-c2nnc(N3CCC(C(=O)NCCCN4CCCCC4)CC3)s2)cc1,93.5% (inactive)
4,CC(/C=C/c1ccc(O)cc1)=N/O,107% (inactive)
5,COc1ccc(NC2CCCN(C(=O)CSc3ccccc3)C2)cc1OC (centres undefined),97.7% (inactive)
6,Cc1ccc(/C=C2/C(=O)ON=C2c2ccccc2)o1,83.9% (inactive)
7,CC1(C)OC(=O)C(=Cc2ccc(-c3ccc(S(N)(=O)=O)cc3)o2)C(=O)O1,99.5% (inactive)
8,Cc1ccc(/C=C2/C(=O)c3ccc(C(=O)O)cc3C2=O)o1,95.9% (inactive)
9,O=S(=O)(O)c1cc(O)c2cc(Nc3ccccc3)ccc2c1,101% (inactive)
10,Nc1ccccc1Nc1cccc(C(F)(F)F)c1,96.2% (inactive)
11,CCOC(=O)c1[nH]c2ccc(C)cc2c1N,80.9% (inactive)
12,COc1cc(/C=C/C(=O)OCc2cn3cc(Cl)ccc3n2)ccc1O,113% (inactive)
13,Cc1oc(-c2ccccc2)cc1C(=O)Nc1ccc(N(C)C)cc1,101% (inactive)
14,CC(=O)Nc1ccc(Nc2ccccc2)cc1,98.2% (inactive)
15,O=C(Nc1ccc(Nc2ccccc2)cc1)C1CC1,98.6% (inactive)
16,O=C(O)c1ccccc1C(=O)Nc1ccc(Nc2ccccc2)cc1,80.3% (inactive)
17,CCN1CCN(c2ccc(N=Cc3ccc(O)cc3O)cc2)CC1,99% (inactive)
18,Cc1ccc(C)c(OCCCCN2CCCCC2)c1,92% (inactive)
19,CCOc1cc(/C=C/c2cccc[n+]2C)ccc1O,103% (inactive)
20,c1csc(CNc2ccc3c(c2)OCCO3)c1,96.3% (inactive)
21,Cc1ccc(S(=O)(=O)Oc2ccc(/C=C3\C(=N)N4N=C(S(C)(=O)=O)SC4=NC3=O)cc2)cc1,106% (inactive)
22,CCN(CC(=O)NCc1ccc(F)cc1)C(=O)CN1CCN(c2ccc(OC)cc2)CC1,104% (inactive)
23,O=C(CNCC1CCCO1)Nc1ccc(N2CCCCCC2)cc1 (centres undefined),95.6% (inactive)
24,Cc1ccccc1N1C(S)=C(C#N)C(=O)NC1c1cccs1 (centres undefined),98.3% (inactive)
